# Sm TGR block – blocks Schistosoma mansoni thioredoxin glutathione reductase. Q962Y6. purified TGR, DTNB reduction, TNB absorbance 405 nm. Potency, µM (top dose mostly 114 µM), most hits filed as inhibitors. 360,000 compounds, 3% hits; also: nearly all actives have a fitted effect of over 60% in size
#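 First, TGR (20 nM dispensed) and NADPH were mixed with compound. Second, a 15 min room-temperature incubation followed. Third, further NADPH and then DTNB were added to start the reaction. Finally, TNB absorbance was monitored kinetically.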
# CHX counter – counter-screen hit for Shiga toxin inhibitors, cycloheximide; 300,000 compounds, 12% hits; max response, %; AID 2314; cell reporter, cycloheximide protein synthesis inhibition counterscreen; in the data active = max response mostly above about 13%, no sharp cut-off; inactive = mostly below about 14%; also: read at 38.3 µM for the half of the compounds with a filed dose
# Tb PYK inh – inhibitors of Trypanosoma brucei pyruvate kinase; Q57TT1; TbPYK enzyme, Kinase-Glo Plus ATP luminescence, 45 min; Potency, µM (titrated, usually from 76.8 µM), usual class: inhibitors; 410,000 compounds, 0.12% hits; also: nearly all actives have a fitted effect of over 50% in size
#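 Quantitative HTS: titrated library compounds versus trypanosomal pyruvate kinase in TEA buffer (pH 7.2) containing KCl, MgCl2, BSA and Tween-20. Reactions were initiated with ADP, 130 uM final. Kinase-Glo Plus luminescence was read after 45 min at RT.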
# Shiga inhibitor – inhibitors of Shiga toxin in Vero cells. Vero cells, Shiga toxin protein synthesis inhibition reporter. inhibition, % at 38.7 µM. 290,000 compounds, 9.2% hits. AID 2315; in the data active = inhibition mostly above about 28%, no sharp cut-off; inactive = mostly below about 43%
# FBPA Giardia inh – blocks Giardia fructose-bisphosphate aldolase activity. purified Giardia FBPA. Potency, µM (highest dose often 59.6 µM), actives largely listed as inhibitors. 290,000 compounds, 0.71% hits. AID 2451; also: nearly all actives have a fitted effect of over 55% in size
#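 Giardia FBPA (40 nM reagent) was preincubated 10 min at RT with compound (up to 57.5 uM final), then substrate plus GAPDH/TPI/NAD/arsenate coupling system with diaphorase/resazurin was added; resorufin fluorescence (525/598 nm) was read after 20 min.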
# LmPK inh – inhibitors of Leishmania mexicana pyruvate kinase | purified LmPK, Kinase-Glo ATP luminescence, 1 h | Q27686 | 290,000 compounds, 0.37% hits | Potency, µM (highest dose often 57.5 µM), actives largely listed as inhibitors
# Target sequence (Q27686 whole entry, looked up): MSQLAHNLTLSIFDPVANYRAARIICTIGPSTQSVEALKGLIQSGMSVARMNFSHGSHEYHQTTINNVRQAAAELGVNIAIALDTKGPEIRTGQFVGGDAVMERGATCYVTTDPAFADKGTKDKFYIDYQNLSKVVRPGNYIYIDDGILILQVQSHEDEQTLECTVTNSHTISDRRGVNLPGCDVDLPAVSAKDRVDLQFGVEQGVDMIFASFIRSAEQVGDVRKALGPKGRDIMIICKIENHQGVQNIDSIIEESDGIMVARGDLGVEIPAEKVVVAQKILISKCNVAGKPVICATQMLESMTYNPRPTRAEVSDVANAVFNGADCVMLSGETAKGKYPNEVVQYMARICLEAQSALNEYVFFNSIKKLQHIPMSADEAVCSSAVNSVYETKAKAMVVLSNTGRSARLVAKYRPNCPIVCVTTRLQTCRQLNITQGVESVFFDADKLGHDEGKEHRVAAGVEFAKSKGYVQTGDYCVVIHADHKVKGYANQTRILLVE
#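 qHTS format; LmPK 0.1 nM; substrates PEP 0.5 mM and ADP 0.1 mM. One-hour room-temperature incubation, then coupled luciferase luminescence; 0.5 nM enzyme wells mark activation.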
# Numbers stand for hits; n = inactive; u = inconclusive; x = not tested or not shown; [ ] = remark or other dose. This is one part of a sample in which hits are shown more often than they occur. Unless noted, calls follow the shape of the dose curve; as a rule, active = well fitted curve in the direction sought with a large enough effect; inconclusive = small, poorly fitted or top-dose-only effect, or another doubt; inactive = no such curve, though single readings can be large; an effect the other way counts as inactive or inconclusive.
SMILES,Sm TGR block,CHX counter,Tb PYK inh,Shiga inhibitor,FBPA Giardia inh,LmPK inh
COc1cc(/C=N/Nc2ccccc2)ccc1O,39.8µM,n,n,n,n,n
COc1ccc(CNC(=O)c2ccc(-c3ccccc3)cc2)cc1OC,n,n,n,n,n,n
Cc1ccc(C(=O)COC(=O)c2cccs2)cc1,n,n,n,n,n,u
C[C@H](NC(=O)c1ccco1)C(=O)Nc1nc(-c2ccccn2)cs1,x,x,n,x,x,x
O=c1ccc(N=Nc2ccccc2)ccc1O,n,23.1,u,n,n,u
O=C(/C=C/c1ccccc1)CC(=O)c1ccccc1O,n,25,n,27,n,n
CC[C@H](C)[C@H](NC(=O)[C@H](Cc1ccc(O)cc1)NC(=O)[C@@H](NC(=O)[C@H](CCCN=C(N)N)NC(=O)[C@@H](N)CC(=O)O)C(C)C)C(=O)N[C@@H](Cc1ccc(N)cc1)C(=O)N1CCC[C@H]1C(=O)N[C@@H](Cc1ccccc1)C(=O)O,x,n,x,n,n,x
Cc1noc(C)c1COc1cccc(C(=O)NCc2ccccc2Cl)c1,n,n,n,n,n,n
CCOC(=O)[C@]12Cc3c(cc(OC)c(OC)c3OC)[C@H]1N(C1CCCCC1)C(=O)c1cc(OC)ccc12,x,x,n,x,x,x
CCOC(=O)C(=O)C1=C(N2CCOCC2)/C(=C\c2cccc([N+](=O)[O-])c2)CC1,40µM,n,n,n,n,n
COc1ccc(-n2c(C)cc(C(=O)COC(=O)Cc3n[nH]c(=O)c4ccccc34)c2C)cc1,n,n,n,n,n,n
O=C1NCCN/C1=C\C(=O)c1ccc(F)cc1,n,35.4,n,69.0,n,n
COc1cccc(-c2csc(N3CCN(C(=S)Nc4ccccc4)CC3)n2)c1,n,n,n,n,n,n
O=C(C1CCN(S(=O)(=O)c2ccccc2)CC1)N1CCC1,n,x,n,x,x,x
COC(=O)c1ccc2[nH]c(C(C)(C)O)c(C)c2c1,n,23,n,40,n,n
COc1ccc2nc(NC(=O)CSC3=NCCS3)sc2c1,n,32,n,n,n,n
CCc1ccc(N2CC(C(=O)Nc3ccc4c(c3)OCO4)CC2=O)cc1 (stereo not drawn),n,x,n,x,x,x
Cc1c(Cl)cccc1NC(=S)NCCc1ccc(Cl)cc1,n,n,n,n,n,n
Cc1c(C(=O)OC(C)CCN(C)C)oc2ccccc12 (stereo not drawn),n,n,n,n,n,n
O=C(CSc1cccc(C(F)(F)F)c1)Nc1nnc(C2CC2)s1,x,x,n,x,x,x
COc1ccc(C(O)(CCc2ccccc2)CCN2CCCCC2)cc1 (stereo not drawn),2.8µM,n,n,n,n,n
Cc1ccc(NC(=O)c2ccco2)c(NC(=O)c2ccc(Cl)cc2)c1,n,n,n,n,n,n
Cn1cc(C=O)c(-c2ccc3c(c2)OCCCO3)n1,n,43.8,n,82.8,n,n
CC(=O)Nc1ccc(NC(=O)COC(=O)c2ccco2)cc1,n,n,n,n,n,n
Cc1c(C(=O)NCc2cccs2)oc2ccc(Br)cc12,n,29.9,n,n,n,n
SMILES,Sm TGR block,CHX counter,Tb PYK inh,Shiga inhibitor,FBPA Giardia inh,LmPK inh
COC(=O)N=Nc1c(O)[nH]c2ccc(Br)cc12,n,n,n,n,n,n
COc1ccc(C2=C(C)C(=O)N(Cc3ccc(C(=O)NCc4ccc(C)cc4)cc3)S2(=O)=O)cc1,n,x,n,x,x,x
O=C(CCN1CCCCC1)c1ccc2c(c1)OCCO2,n,n,n,n,n,n
CC(/C=C/c1ccccc1)=N/NC(=O)CCC(=O)Nc1ccccc1C,n,n,n,n,n,n
O=C(c1ccccc1)c1ccc(-c2ccc(O)cc2)cc1,n,39.8,n,67.7,n,n
C1CCN=C(Nc2nc3c(s2)CCCC3)CC1,n,38.5,n,120.3,n,n
CC(=C\C(=O)O)/C(=C/c1ccc(C)o1)C(=O)O,31.6µM,n,n,n,n,n
N/C(CSc1ccccn1)=N\OCc1c(Cl)cccc1Cl,n,n,n,44.9,n,n
CCCn1cnc2cc(NC(=O)c3cc(OC)c(OC)c(OC)c3)ccc21,n,x,n,x,x,x
O=C(Nc1cccn2ncnc12)c1cccc(C(F)(F)F)c1,n,24,n,n,n,n
O=C(NCc1ccccn1)c1nn(-c2ccccc2F)nc1CO,n,x,n,x,x,x
CC1CN(C(=O)CCC(=O)NCCCN2CCN(Cc3ccccc3)CC2)c2cc(Cl)ccc2O1 (stereo not drawn),n,n,n,n,x,n
COc1ccc(/C=C/C(=O)c2cc(Br)ccc2O)cc1OC,n,n,n,n,n,n
O=C(NCCNC[C@@H](O)COc1ccc(O)cc1)N1CCOCC1,x,x,x,x,n,x
Cc1cc(CNC(=S)Nc2ccc(S(=O)(=O)Nc3ncccn3)cc2)nn1C,n,n,n,n,u,n
Cc1ccc2nc(N(CCCN(C)C)C(=O)c3ccco3)sc2c1,n,n,n,n,n,n[11.5 µM]
Cc1nc2cc(NC(=O)N3CCCCC3)ccc2n1C,n,19,n,44,n,n
COc1cc(/C=C/C(=O)OCC(=O)Nc2ccc(S(N)(=O)=O)cc2)ccc1O,n,28,n,n,n,n
COc1ccc(-c2n[nH]c(=S)n2Cc2ccccc2)cc1,n,n,u,n,n,u
COC(=O)c1cccc(NC(=O)CSCc2ccccc2)c1,n,19,n,n,n,n
O=C(COC(=O)c1ccc2c(c1)OCO2)Nc1nc(-c2ccccc2)cs1,x,n,n,n,n,n
O=S(=O)(NC(=S)NC1CCCCC1)c1ccccc1,u,n,n,n,u,n
COc1cc(/C=C(/C#N)C(=O)NC(C)c2ccccc2)cc(OC)c1O (stereo not drawn),u,n,n,n,x,n
CC(=O)N1C(c2ccccc2)CC(=O)OC1c1ccc2c(c1)OCO2 (stereo not drawn),u,n,n,n,n,n
CC(=O)Nc1cccc(NC(=O)Nc2ccc(F)cc2F)c1,n,n,n,n,n,n
SMILES,Sm TGR block,CHX counter,Tb PYK inh,Shiga inhibitor,FBPA Giardia inh,LmPK inh
COc1cc(Cl)ccc1OCc1cc(C(=O)N2CCCCCCC2)no1,n,43.0,n,84.5,x,n
COCCn1c(COc2ccc(C)cc2)nc2ccccc21,n,42,n,71,n,n
CCOC(=O)C1CCN(C(=O)COC(=O)CSc2ccccc2C)CC1,x,x,n,x,x,x
CCn1cnc2cc(NC(=O)c3cccs3)ccc21,x,28,n,67,n,n
NC(=O)c1cccc(-c2cccc(OC(=O)NC3CCCCC3)c2)c1,n,n,n,n,n,n
CCCCN1C(=O)c2[nH]nc(-c3ccccc3O)c2C1c1ccc(OCc2ccccc2)cc1 (stereo not drawn),n,x,n,x,x,x
COc1ccc(-c2nc3ccccc3n2OCC(=O)O)cc1,n,21,n,n,u,n

# Screening data (PubChem BioAssay)
